Results: the supplement of paper PMC11732987, “Enantioselective OTUD7B fragment discovery through chemoproteomics screening and high-throughput optimisation” (Communications Chemistry, 2025)

Legend:
Assay in all cases: log2 ratio of Biotin-Ahx-Ub-VS probe labelling (fragment/DMSO); higher = less target engagement (more negative = stronger competition), active = hit call of the paper (q ≤ 0.05, log2 ratio ≤ -1)
Conditions in all cases: compound concentration: 200 uM; treatment time: 3 h
USP19 = molecular target: T1, USP19 (UniProt O94966)
T1 sequence (whole entry): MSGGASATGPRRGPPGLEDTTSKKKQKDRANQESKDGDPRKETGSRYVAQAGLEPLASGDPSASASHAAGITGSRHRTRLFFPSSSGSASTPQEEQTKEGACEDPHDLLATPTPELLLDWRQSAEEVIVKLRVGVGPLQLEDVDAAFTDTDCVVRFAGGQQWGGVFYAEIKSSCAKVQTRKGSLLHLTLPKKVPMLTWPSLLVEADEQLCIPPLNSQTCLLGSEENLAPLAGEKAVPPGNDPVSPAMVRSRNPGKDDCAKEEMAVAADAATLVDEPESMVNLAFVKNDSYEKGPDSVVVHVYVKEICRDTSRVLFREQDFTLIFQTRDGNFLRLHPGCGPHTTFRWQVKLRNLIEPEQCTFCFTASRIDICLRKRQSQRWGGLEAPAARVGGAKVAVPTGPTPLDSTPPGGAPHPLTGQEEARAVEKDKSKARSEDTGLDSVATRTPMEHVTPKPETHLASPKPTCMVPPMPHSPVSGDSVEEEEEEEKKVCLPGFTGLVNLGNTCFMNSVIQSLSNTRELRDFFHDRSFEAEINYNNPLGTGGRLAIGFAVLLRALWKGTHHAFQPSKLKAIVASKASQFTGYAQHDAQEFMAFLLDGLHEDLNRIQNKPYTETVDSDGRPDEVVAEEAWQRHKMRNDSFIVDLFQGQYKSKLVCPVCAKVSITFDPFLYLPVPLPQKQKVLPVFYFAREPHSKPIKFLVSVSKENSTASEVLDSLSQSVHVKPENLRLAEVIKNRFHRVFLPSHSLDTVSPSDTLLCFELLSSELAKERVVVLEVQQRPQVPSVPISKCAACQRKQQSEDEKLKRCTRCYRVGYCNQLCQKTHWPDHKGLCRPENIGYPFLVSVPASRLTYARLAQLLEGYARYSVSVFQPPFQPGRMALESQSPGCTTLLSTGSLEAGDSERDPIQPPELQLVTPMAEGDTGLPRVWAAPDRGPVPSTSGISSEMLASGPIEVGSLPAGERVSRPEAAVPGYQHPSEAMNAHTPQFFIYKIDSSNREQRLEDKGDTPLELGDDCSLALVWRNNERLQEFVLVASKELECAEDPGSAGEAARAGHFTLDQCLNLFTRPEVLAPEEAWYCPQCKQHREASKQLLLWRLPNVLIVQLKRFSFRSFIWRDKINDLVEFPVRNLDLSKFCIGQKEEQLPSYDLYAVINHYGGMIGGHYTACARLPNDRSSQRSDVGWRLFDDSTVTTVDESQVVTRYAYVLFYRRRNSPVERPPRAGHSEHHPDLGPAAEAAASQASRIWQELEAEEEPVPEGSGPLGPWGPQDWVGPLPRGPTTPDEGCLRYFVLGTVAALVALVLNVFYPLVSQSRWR
In short: (§1)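 HEK293T lysate, 495 µg per sample in Tris/CHAPS/IGEPAL buffer with protease inhibitors, was treated in triplicate with fragment at 200 µM or vehicle for 3 h and then with Biotin-Ahx-Ub-VS at 0.5 µM final for 1 h. Labelled DUBs were NeutrAvidin-enriched, digested with LysC and trypsin, and run by diaPASEF LC-MS/MS. Spectronaut label-free quantities were global-median-normalised, and values are average log2 fragment/vehicle ratios by unpaired t-test on proteins with ≥2 unique peptides.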

USP24 = USP24 (UniProt Q9UPU5)
Sequence of USP24 (Q9UPU5 whole entry): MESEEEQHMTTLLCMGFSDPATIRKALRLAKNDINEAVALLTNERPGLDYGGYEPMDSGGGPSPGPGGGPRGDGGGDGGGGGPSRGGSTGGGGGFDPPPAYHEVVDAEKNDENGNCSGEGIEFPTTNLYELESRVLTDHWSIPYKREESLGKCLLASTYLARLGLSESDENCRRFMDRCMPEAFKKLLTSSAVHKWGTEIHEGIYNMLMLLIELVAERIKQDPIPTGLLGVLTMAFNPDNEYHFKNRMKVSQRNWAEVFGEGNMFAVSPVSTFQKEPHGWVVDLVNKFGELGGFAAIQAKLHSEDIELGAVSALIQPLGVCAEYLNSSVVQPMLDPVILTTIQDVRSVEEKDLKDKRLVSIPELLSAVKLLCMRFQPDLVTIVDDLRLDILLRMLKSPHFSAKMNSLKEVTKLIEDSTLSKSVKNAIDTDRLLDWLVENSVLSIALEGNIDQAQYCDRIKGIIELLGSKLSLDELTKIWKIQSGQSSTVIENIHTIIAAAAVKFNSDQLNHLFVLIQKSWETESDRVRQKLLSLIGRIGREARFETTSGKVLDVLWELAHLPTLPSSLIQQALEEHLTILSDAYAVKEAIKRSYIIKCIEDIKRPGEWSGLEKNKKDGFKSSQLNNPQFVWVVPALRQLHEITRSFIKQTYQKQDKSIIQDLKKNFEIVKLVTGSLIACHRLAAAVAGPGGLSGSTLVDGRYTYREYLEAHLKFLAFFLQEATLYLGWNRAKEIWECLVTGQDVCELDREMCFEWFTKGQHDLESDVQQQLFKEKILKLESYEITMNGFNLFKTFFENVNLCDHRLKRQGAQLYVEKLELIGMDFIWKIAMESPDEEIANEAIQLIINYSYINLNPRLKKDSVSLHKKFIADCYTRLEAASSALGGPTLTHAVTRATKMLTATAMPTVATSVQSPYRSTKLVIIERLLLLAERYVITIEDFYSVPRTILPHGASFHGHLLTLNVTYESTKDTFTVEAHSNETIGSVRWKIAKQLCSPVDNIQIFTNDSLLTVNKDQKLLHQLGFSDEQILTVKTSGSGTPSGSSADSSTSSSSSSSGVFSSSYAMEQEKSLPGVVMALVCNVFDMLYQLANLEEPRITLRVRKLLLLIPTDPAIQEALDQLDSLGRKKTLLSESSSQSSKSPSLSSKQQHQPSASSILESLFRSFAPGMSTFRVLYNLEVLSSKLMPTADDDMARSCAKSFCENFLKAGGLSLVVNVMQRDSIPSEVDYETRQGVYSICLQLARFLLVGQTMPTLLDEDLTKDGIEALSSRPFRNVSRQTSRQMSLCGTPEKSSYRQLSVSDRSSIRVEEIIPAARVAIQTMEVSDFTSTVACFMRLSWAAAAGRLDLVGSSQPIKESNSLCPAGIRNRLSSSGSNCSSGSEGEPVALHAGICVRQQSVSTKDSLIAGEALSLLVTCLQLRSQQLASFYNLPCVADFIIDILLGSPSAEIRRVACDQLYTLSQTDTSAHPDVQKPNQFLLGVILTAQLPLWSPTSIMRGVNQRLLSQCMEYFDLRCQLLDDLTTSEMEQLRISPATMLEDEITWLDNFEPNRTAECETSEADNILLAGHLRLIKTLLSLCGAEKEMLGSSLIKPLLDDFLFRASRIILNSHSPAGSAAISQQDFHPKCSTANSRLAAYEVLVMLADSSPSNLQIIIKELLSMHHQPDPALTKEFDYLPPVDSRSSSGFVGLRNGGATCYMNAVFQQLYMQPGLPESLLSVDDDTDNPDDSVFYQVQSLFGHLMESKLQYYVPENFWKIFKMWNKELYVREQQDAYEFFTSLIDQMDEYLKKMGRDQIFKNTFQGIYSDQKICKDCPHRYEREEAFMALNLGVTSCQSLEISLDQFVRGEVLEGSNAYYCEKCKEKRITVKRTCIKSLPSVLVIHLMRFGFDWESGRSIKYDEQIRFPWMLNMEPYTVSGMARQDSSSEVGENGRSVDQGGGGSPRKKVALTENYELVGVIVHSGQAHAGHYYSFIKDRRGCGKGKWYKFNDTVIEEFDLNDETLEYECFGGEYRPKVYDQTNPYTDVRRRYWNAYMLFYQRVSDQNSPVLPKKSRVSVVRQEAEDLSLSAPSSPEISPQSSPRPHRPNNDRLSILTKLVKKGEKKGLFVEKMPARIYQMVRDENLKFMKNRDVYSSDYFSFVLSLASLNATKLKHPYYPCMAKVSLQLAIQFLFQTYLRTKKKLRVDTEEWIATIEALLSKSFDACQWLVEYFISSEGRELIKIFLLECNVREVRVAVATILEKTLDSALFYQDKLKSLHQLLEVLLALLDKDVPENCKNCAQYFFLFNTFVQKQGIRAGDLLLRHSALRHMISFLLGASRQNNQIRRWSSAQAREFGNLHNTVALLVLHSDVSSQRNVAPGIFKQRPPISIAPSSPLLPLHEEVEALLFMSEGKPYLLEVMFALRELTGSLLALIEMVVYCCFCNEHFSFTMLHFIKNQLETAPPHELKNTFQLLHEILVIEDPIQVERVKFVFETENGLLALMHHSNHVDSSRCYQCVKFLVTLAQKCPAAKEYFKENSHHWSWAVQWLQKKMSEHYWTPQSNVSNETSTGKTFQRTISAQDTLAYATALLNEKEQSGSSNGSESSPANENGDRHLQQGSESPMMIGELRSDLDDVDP
In short: as §1

USP25 = molecular target: T2, USP25 (UniProt Q9UHP3)
T2 sequence (whole entry): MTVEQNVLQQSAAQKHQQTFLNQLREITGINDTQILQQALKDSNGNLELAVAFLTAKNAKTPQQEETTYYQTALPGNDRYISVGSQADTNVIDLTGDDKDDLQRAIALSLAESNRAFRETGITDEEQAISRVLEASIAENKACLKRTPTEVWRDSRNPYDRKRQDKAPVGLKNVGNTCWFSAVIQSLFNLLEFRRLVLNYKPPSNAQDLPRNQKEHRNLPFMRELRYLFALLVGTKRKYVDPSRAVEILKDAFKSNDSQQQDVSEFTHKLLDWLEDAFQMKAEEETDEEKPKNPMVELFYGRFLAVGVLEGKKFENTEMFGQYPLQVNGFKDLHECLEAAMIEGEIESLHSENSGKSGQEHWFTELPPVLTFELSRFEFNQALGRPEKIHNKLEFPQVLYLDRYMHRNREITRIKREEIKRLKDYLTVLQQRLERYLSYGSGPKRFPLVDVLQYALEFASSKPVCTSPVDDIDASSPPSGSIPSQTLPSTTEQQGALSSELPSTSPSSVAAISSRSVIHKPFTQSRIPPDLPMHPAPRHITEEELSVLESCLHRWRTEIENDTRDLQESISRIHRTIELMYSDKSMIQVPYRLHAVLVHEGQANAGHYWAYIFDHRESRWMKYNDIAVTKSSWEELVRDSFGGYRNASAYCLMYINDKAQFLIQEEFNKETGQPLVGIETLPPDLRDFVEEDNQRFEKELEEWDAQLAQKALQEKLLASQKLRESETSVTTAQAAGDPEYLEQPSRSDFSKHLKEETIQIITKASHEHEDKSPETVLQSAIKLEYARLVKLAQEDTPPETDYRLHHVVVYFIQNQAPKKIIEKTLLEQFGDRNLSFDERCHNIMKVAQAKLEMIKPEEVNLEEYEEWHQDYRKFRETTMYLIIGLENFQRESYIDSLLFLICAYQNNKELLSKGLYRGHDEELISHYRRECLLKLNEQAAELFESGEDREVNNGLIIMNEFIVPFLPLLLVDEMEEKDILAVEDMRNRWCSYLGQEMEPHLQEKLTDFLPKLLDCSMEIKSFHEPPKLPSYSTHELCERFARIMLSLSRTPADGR
In short: as §1

USP28 = molecular target: T3, USP28 (UniProt Q96RU2)
T3 sequence (whole entry): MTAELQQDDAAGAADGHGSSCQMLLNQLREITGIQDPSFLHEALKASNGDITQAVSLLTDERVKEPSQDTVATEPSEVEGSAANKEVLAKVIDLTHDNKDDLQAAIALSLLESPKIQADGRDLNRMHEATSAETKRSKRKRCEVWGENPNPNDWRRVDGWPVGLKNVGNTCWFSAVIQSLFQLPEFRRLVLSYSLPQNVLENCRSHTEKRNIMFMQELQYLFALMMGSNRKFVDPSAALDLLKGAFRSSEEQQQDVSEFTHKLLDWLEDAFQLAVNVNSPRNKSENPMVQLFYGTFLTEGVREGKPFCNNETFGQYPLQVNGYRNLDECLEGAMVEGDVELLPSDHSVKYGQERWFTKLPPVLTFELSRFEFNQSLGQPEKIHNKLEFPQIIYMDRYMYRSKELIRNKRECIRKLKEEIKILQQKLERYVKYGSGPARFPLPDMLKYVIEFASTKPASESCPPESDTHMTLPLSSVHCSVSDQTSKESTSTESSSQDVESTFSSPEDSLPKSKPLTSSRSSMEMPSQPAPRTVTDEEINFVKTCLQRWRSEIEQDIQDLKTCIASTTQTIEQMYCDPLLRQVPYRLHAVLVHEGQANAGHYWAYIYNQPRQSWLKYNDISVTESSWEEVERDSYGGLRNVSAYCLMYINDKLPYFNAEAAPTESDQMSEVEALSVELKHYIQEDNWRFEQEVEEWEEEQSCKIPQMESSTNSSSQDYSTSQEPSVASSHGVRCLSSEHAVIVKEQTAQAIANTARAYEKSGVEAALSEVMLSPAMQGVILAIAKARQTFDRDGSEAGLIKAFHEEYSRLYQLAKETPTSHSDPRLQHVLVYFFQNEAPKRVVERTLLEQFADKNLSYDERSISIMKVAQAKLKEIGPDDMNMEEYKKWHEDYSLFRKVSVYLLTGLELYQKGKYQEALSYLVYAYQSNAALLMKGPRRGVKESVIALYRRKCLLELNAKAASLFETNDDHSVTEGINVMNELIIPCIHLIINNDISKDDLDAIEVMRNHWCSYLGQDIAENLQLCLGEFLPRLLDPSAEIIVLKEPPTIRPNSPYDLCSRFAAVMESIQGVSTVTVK
In short: as §1

Measured: log2 ratio of Biotin-Ahx-Ub-VS probe labelling

CN1c2ccccc2C(NC(=O)CCl)CS1(=O)=O (centres undefined)
inactive: USP19 -0.159 | USP24 -0.201 | USP25 -0.52 | USP28 -0.788
